Sampled rows, rich in hits. Any-hit rate of the full collection: about 21%.
Shiga inhibitor = Shiga toxin inhibition; actives 9.2% (n = 290,000); Vero cells, Shiga toxin protein synthesis inhibition reporter; inhibition, % at 38.7 µM; in the data active means inhibition mostly above about 28%, no sharp cut-off; inactive means mostly below about 43%
Pf growth 48h = inhibits P. falciparum growth in the first generation, 48 h. P. falciparum luciferase growth in erythrocytes, 48 h. actives 5.9% (n = 310,000). Potency, µM (doses to about 28.7 µM), hits mostly inhibitors
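Parasite viability was followed by luminescence of a genomically integrated firefly luciferase. Cultures held 0.1% parasitemia at 2% hematocrit (final), incubated under 5% CO2 at 37 C.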
Pf growth 96h = P. falciparum growth inhibition at 96 hour, primary screen for plastid delayed-death inhibitors | Potency, µM (doses to about 28.7 µM), usual class: inhibitors | actives 6.9% (n = 320,000) | P. falciparum luciferase reporter growth, 96 h
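Compounds incubated with erythrocytes infected by luciferase-expressing P. falciparum (2% hematocrit, 0.05% parasitemia final) for 96 hours, 37 C in 5% CO2. Growth inhibition scored as decreased luciferase luminescence.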
Cycloheximide cs = counter-screen for Shiga toxin inhibitors: cycloheximide protein synthesis inhibition. cell reporter, cycloheximide protein synthesis inhibition counterscreen. max response, %. actives 12% (n = 300,000). AID 2314; in the data active means max response mostly above about 13%, no sharp cut-off; inactive means mostly below about 14%; further: read at 38.3 µM for the half of the compounds with a filed dose
HCV inh = HCV inhibition; AID 651820; Huh7.5.1 HCVcc-Cre infection, luciferase reporter, 44 h; Potency, µM (doses to about 41.8 µM), most hits filed as inhibitors; actives 3.4% (n = 340,000)
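1,000 cells/well; 4 h culture; + compound; + HCVcc-Cre (~0.5 moi); 44 h; luciferase substrate, RT 15 min; read 15 sec.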
AMA1-RON2 inh = disrupts binding of P. falciparum AMA1 to RON2; AlphaScreen AMA1-biotinylated RON2 peptide binding; Potency, µM (top dose mostly 58.2 µM), most hits filed as inhibitors; actives 0.2% (n = 360,000); AID 720542; further: nearly all actives have a fitted effect of over 45% in size
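AMA1 (3D7) with his tag at 25 nM final met compounds first, then biotinylated RON2 peptide at 25 nM; detection used donor plus acceptor beads, 10 µg/mL apiece, read by AlphaScreen after 30 min at room temperature.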
Large screens that a line does not name were inactive. Unless noted, the call rests on the fitted dose curve; in most records, active means well fitted curve in the direction sought with a large enough effect; inconclusive means small, poorly fitted or top-dose-only effect, or another doubt; inactive means no such curve, though single readings can be large; an effect the other way counts as inactive or inconclusive.

Cc1nnc2sc(-c3ccc(N(C)C)cc3)nn2c1=O	Shiga inhibitor 54, Pf growth 96h 10µM, Cycloheximide cs 28
CC1=CC(C)(C)N2C(=O)C3(C(C#N)=C(N)OC4=C3C(=O)CC(C)(C)C4)c3cc(C)cc1c32 (stereo not drawn)	Pf growth 96h 13µM (no result: Pf growth 48h)
O=C(Nc1cccc(Cl)c1N1CCOCC1)c1cc([N+](=O)[O-])ccc1N1CCOCC1	Pf growth 48h inconclusive
CCOC(=O)[C@H]1[C@H]2COc3ccc(OC)cc3[C@@H]2N2C(=O)CN(Cc3ccc(Cl)cc3)C(=O)[C@@]12C	Pf growth 48h 14.7µM, Pf growth 96h inconclusive, HCV inh inconclusive (no result: Shiga inhibitor, Cycloheximide cs)
c1ccc(NC2=NCCCS2)cc1	none
Oc1[nH]c2ccccc2c1N=Nc1ccc(F)cc1	Shiga inhibitor 66, Pf growth 96h inconclusive, Cycloheximide cs 21
Nc1[nH]c(C(=O)c2ccccc2)c(-c2cccc3ccccc23)c1C(=O)NCc1ccccc1	none (no result: Shiga inhibitor, Pf growth 48h, Pf growth 96h, Cycloheximide cs, HCV inh)
CCCNC(=O)C1(C)CCN(C(=O)c2c(Cl)cccc2Cl)C1 (stereo not drawn)	none (no result: Shiga inhibitor, Pf growth 48h, Pf growth 96h, Cycloheximide cs, HCV inh)
CCN(CC)C(=O)C1CCCN(C(=O)Nc2ccc3nsnc3c2)C1 (stereo not drawn)	Pf growth 96h inconclusive, HCV inh 32µM (no result: Pf growth 48h)
CCCCN1C(=O)NC2NC(=O)NC21 (stereo not drawn)	AMA1-RON2 inh 3.5µM
COCCN(C(=O)COC(=O)CCc1c[nH]c2ccccc12)c1c(N)n(Cc2ccccc2)c(=O)[nH]c1=O	none (no result: Shiga inhibitor, Cycloheximide cs)
Cc1cc(NC(=O)Nc2ccccc2Cl)no1	Shiga inhibitor 63.7, Pf growth 96h inconclusive, Cycloheximide cs 27.0
CCCC(=NCc1ccccc1)C1=C(O)C(C(=O)OC)C(C)(C)CC1=O (stereo not drawn)	Pf growth 96h inconclusive (no result: Pf growth 48h)
COc1ccc(C)cc1NC(=O)C(Sc1nnnn1C)c1ccccc1 (stereo not drawn)	none
O=c1cc(O)c2c(=O)n(-c3ccccc3)c3ccccc3c2o1	Pf growth 96h 12µM
CCOC(=O)[C@]12CCCC=C1N(Cc1ccccc1)C(=O)[C@H](CC(=O)NCc1cccc3ccccc13)C2	none (no result: Shiga inhibitor, Pf growth 48h, Pf growth 96h, Cycloheximide cs, HCV inh)
COc1ccc(C(=O)CCNc2cccc(Cl)c2)cc1	Pf growth 96h inconclusive
CC(=O)Nc1ccc(CNc2nc3cc(-c4ccsc4)sc3c(=O)n2C)cc1	none (no result: Shiga inhibitor, Pf growth 48h, Pf growth 96h, Cycloheximide cs, HCV inh)
COc1cc(OC)cc(C2=Cc3ccccc3C(CC(C)=O)N2c2ccc(C#CCCO)cc2)c1 (stereo not drawn)	none (no result: Shiga inhibitor, Pf growth 48h, Pf growth 96h, Cycloheximide cs, HCV inh)
COc1ccc(/C=C2/N=C3CCCCCN3C2=O)cc1	Shiga inhibitor 75, Cycloheximide cs 30
CN1/C(=C\C(=O)CSc2nnc(NCc3ccccc3)s2)C(C)(C)c2ccccc21	Pf growth 48h 7.38µM, Pf growth 96h 6.57µM, HCV inh inconclusive
COc1ccc(C(=O)CC(=O)C(=O)Nc2ccccc2)cc1	none
CC(C)(C)OC(=O)C[C@@H]1C/C=C\C[C@@H](CC(=O)N(CCO)Cc2ccccc2)C(=O)N2CCC[C@@H]2COC1=O	none (no result: Shiga inhibitor, Pf growth 48h, Pf growth 96h, Cycloheximide cs)
O=C(CCn1c(=O)oc2ccccc21)Nc1ccc(N2CCOCC2)cc1	none
O=C1CC(c2c[nH]c3ccccc23)C(=O)N1c1ccccc1 (stereo not drawn)	Pf growth 96h 7.4µM
Cc1cccc(C(=O)N/N=C/c2cc(Br)c(Br)o2)c1	Shiga inhibitor 33, Pf growth 48h inconclusive, Pf growth 96h inconclusive
COc1ccc(C(CCNCc2ccc(N(C)C)cc2)c2ccccc2)cc1 (stereo not drawn)	Pf growth 48h 14.7µM, Pf growth 96h inconclusive, HCV inh inconclusive, AMA1-RON2 inh 20µM
S=C(NCCc1ccccc1)N1CCc2ccccc2C1	Shiga inhibitor 116, Pf growth 96h inconclusive, Cycloheximide cs 67
COc1ccc(NC(=O)CCNC(=O)c2ccco2)cc1S(=O)(=O)N(C)C	none
CC(=O)NCCc1nc2cc(NC(=O)c3cccs3)ccc2n1C	none
CC1CCCCN1S(=O)(=O)c1ccc(C(=O)Nc2nnc(C3=COCCO3)o2)cc1 (stereo not drawn)	Pf growth 96h inconclusive
CCOC(=O)[C@]12CCCC=C1N(CCC1=CCCCC1)C(=O)[C@H](CC(=O)N1CCC(c3ccccc3)CC1)C2	none (no result: Shiga inhibitor, Pf growth 48h, Pf growth 96h, Cycloheximide cs, HCV inh)
CC(NS(=O)(=O)c1cc(C(F)(F)F)ccc1Cl)C(=O)N(C)C1CCN(C)CC1 (stereo not drawn)	none (no result: Shiga inhibitor, Pf growth 48h, Pf growth 96h, Cycloheximide cs)
COC(=O)c1ccc(N/C=C/C(=O)c2ccc(OC)c(OC)c2)cc1	HCV inh inconclusive
CC(C)(C)n1ncc2c(=O)n(CC(=O)NC3CCCCC3)cnc21	Shiga inhibitor 85, Cycloheximide cs 35 (no result: Pf growth 96h)
COc1ccc(CCC(=O)OCC(=O)Nc2sccc2C(N)=O)cc1	Pf growth 48h inconclusive (no result: Shiga inhibitor, Cycloheximide cs)
Cc1nc2ccccc2nc1N1CCOCC1	none (no result: Pf growth 48h)
NC1=NC(=O)/C(=C/c2cc(Br)c(O)c(Br)c2)S1	Pf growth 96h inconclusive
Cc1ccc(-c2nc(N3CCN(S(=O)(=O)c4ccc(F)cc4)CC3)c3ccc(Cl)cc3n2)cc1	none (no result: Pf growth 48h, Pf growth 96h, HCV inh, AMA1-RON2 inh)
Cc1ccc(C(=O)N/N=C/c2cc(Br)ccc2O)cn1	Pf growth 48h inconclusive, Cycloheximide cs 16, HCV inh inconclusive (no result: Shiga inhibitor)
COc1ccc(NC(=O)/C(C#N)=C/c2ccc(OCCN3CCOCC3)c(OC)c2)c(OC)c1	Pf growth 96h 13µM
CC(=O)Nc1nnc(SCc2ccc(F)cc2)s1	Cycloheximide cs 39
O=c1[nH]c2ccccc2cc1-c1noc(-c2cccnc2)n1	none
O=C(Nc1ccc(Cl)c(Cl)c1)Nc1nccs1	Shiga inhibitor 69, Pf growth 48h inconclusive, Cycloheximide cs 34
CC(C)C(=O)NC(c1ccco1)c1ccc2cccnc2c1O (stereo not drawn)	Pf growth 48h 2.1µM, HCV inh 4µM, AMA1-RON2 inh 20µM
Cc1ccc(S(=O)(=O)N/N=C2/CC(c3ccccc3)Oc3ccccc32)cc1[N+](=O)[O-] (stereo not drawn)	Shiga inhibitor 39, Cycloheximide cs 55 (no result: Pf growth 48h)
O=C(Nc1ccc(Cl)cn1)c1cccc(S(=O)(=O)N2CCCCC2)c1	Pf growth 48h inconclusive
Cc1ccc(C(=O)Cn2cnc3ccccc3c2=O)cc1	Shiga inhibitor 76, Cycloheximide cs 30
N/C(=N\OC(=O)CCC1CCCC1)c1ccc([N+](=O)[O-])cc1	Pf growth 96h inconclusive, Cycloheximide cs 19
O=C(CCCCCNc1nc(=S)[nH]c2ccccc12)NCCc1c[nH]c2ccccc12	Pf growth 48h inconclusive, HCV inh 20µM
CCOC(=O)C1=C(c2ccccc2)NC(SCC(=O)Nc2ccccc2C)=C(C#N)C1c1ccco1 (stereo not drawn)	Pf growth 48h 8.3µM, HCV inh inconclusive
Cc1ccc2oc(Nc3nc(C)cc(C)n3)nc2c1	Cycloheximide cs 11
O=C(Nc1ccc2oc(-c3ccncc3)nc2c1)c1ccc2c(c1)OCCO2	Pf growth 48h inconclusive, Pf growth 96h 9.3µM
CCOC(=O)c1ccc(-c2ccc(/C=N/NC(=O)c3cncc(Br)c3)o2)cc1	Shiga inhibitor 40, Pf growth 48h inconclusive, Cycloheximide cs 13
CCOC(=O)c1ccc(N(CC(=O)NC2CCCC2)C(=O)CNC(=O)c2ccco2)cc1	Pf growth 48h 9.3µM

Source: PubChem (National Center for Advancing Translational Sciences (NCATS))
